# Hit rate of the full screen: of about 310,000 compounds, about 14,000 (4.5%) showed an effect of 50% or more. The effect is printed as a negative number. Many of the other results were omitted from the sample, so strong results are more common in it than they were.
# Target: human ether-à-go-go-related gene (hERG) potassium channel (human, UniProt Q12809)
# Test: primary screen, population patch clamp on CHO cells stably expressing hERG; higher = less effect of the substance
# 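Further: peak tail current of the secondary pulse compared with the same well before compound.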
# Chain of human ether-à-go-go-related gene (hERG) potassium channel (Q12809 whole entry, looked up): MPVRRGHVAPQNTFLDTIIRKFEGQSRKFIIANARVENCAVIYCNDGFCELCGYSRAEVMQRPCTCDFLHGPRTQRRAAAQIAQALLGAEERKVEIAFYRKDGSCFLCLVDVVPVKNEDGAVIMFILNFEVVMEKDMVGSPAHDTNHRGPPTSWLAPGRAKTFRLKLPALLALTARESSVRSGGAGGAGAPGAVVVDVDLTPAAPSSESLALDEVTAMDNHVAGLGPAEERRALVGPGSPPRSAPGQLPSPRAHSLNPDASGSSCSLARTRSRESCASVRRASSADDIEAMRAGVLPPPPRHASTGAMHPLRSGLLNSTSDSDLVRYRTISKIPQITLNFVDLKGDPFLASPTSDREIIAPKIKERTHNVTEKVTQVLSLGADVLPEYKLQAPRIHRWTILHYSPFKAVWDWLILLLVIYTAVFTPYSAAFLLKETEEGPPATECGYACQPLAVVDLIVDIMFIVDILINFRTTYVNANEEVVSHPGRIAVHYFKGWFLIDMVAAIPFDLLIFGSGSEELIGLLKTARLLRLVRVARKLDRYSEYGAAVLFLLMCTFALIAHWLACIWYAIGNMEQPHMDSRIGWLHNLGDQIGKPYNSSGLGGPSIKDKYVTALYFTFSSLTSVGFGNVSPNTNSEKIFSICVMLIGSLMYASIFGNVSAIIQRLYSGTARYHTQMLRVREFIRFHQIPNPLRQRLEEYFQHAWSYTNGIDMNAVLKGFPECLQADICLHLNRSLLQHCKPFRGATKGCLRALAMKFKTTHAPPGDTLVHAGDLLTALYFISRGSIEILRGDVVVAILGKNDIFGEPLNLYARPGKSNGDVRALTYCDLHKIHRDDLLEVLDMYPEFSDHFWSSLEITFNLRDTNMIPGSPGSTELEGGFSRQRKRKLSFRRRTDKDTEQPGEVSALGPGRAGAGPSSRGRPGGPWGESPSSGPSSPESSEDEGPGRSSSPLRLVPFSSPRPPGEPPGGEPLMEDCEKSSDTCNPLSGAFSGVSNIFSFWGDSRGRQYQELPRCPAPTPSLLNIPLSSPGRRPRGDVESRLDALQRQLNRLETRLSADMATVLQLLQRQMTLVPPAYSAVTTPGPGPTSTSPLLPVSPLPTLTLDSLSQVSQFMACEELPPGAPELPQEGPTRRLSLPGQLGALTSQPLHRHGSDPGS
row,SMILES,"hERG current change (%, negative = inhibition) at 10uM [%]"
1,O=C(c1ccsc1)N1CCCC(N2CCN(c3cccc(Cl)c3)CC2)C1 (centres unmarked),-47.1
2,O=C(CCNC(=O)c1ccc([N+](=O)[O-])cc1)Nc1cc(Cl)ccc1N1CCOCC1,-69.9
3,Cc1ccc(NC(=O)CSc2nnc(-c3ccncc3)s2)cc1,5.52
4,CC(=O)Nc1ccccc1NC(=O)C/C(C)=N/NC(=O)c1ccccn1,16.1
5,COc1ccc(-n2nc3c(N4CCC(C(=O)NC5CCCCC5)CC4)nnc(C)c3c2C)cc1,-5.39
6,CCCN(CCC)C(=O)c1oc2ccccc2c1NC(=O)Cc1cccc(OC)c1,4.67
7,O=C(CCN1CCN(c2ccccc2)CC1)Nc1nccs1,-9.77
8,Br.O=C(CN1CCSC1=NCc1ccccc1)c1ccccc1,-23.5
9,O=C(NCCc1ccccc1)C1CCC(=O)N(Cc2cccc(C(F)(F)F)c2)C1 (centres unmarked),-14.2
10,O=C(CN1C(=O)NC(c2ccccc2)(c2ccccc2)C1=O)NCc1ccccc1,-31
11,COc1ccc(C)cc1NC(=O)C(OC(=O)C1CC1)c1ccccc1 (centres unmarked),-12
12,Cc1ccc(C(c2nnnn2Cc2ccccc2)N2CC=C(c3ccc(F)cc3)CC2)cc1 (centres unmarked),11.5
13,Cc1oc(-c2ccccc2Cl)nc1CN1CCCCC1CO (centres unmarked),-20.5
14,COc1cc(C(=O)N2CCN(C(=O)c3ccccc3)CC2)cc(OC)c1OC,8.49
15,COc1ccc(NS(=O)(=O)c2cccc(C(=O)NCCCN3CCOCC3)c2)cc1,5.96
16,CCCNC(=O)c1ccc(CNc2c(N3CCC(C(=O)OCC)CC3)c(=O)c2=O)cc1,3.8
17,COc1ccccc1N1CCN(Cc2c(F)cccc2F)CC1,-18
18,COC(=O)C1=C(C(=O)OC)[C@@H]2N(C)c3ccccc3[C@@]23C[C@@H](C(=O)OC)N(C(=O)C2CCC2)C3=N1,-29.7
19,Fc1cccc2sc(Nc3nc4cc5c(cc4s3)OCO5)nc12,20.3
20,COc1ccc(C2C=C(c3ccc(Cl)cc3)Nc3nc(NC(C)=O)nn32)cc1 (centres unmarked),-39.7
21,NC(=O)COc1ccc(Cc2ncc(C(F)(F)F)cc2Cl)cc1,-2.34
22,COc1ccc(C2=CC(c3ccc(Cl)cc3)n3cnnc3N2)cc1OC (centres unmarked),-52
23,NC(=O)c1nc(-c2ccco2)nc2c1[nH]c(=O)n2-c1ccc(Cl)c(Cl)c1,-9.13

row,SMILES,"hERG current change (%, negative = inhibition) at 10uM [%]"
1,C[C@H]1CC[C@H]2C(=O)N3[C@H](c4cccc(N5CCCC5=O)c4)[C@@H](C)CC[C@H]3C(=O)N2[C@@H]1c1cccc(N2CCCC2=O)c1,-56.3
2,COc1ccc(NC(=O)CN2CCN(S(=O)(=O)c3ccc(Br)cc3)CC2)c(OC)c1,19.8
3,COc1ccc([N+](=O)[O-])cc1N(CC(O)CN(CC(C)C)CC(C)C)S(=O)(=O)c1ccccc1 (centres unmarked),-1.91
4,CSC1=N/C(=C\c2ccccc2F)C(=O)S1,-3.24
5,Cl.OC(CNCCCN1CCCCC1)COc1ccccc1 (centres unmarked),-4.25
6,CCc1ccc(OCC(=O)N/N=C\c2ccco2)c([N+](=O)[O-])c1,-67.4
7,O=C(NCc1ccco1)c1ccccc1Br,7.63
8,CC(C)Sc1ccc([N+](=O)[O-])cc1C(=O)Nc1ccncc1,-11.7
9,COc1ccc(OC)c(-c2cc(C(=O)N/N=C(\C)c3cccnc3)c3ccccc3n2)c1,-65.5
10,Cl.Fc1ccc(-c2ccc(CNCc3ccccn3)o2)cc1Cl,-34.9
11,CSc1ccc(CN(C)CC(=O)NCc2ccccc2)cc1,-52.5
12,Cc1c(C)c2c(OCC(=O)NCC(=O)NCC(=O)O)cc3c(c2oc1=O)CCC(C)(C)O3,15.2
13,CN(CC(=O)O/N=C(\N)c1ccccn1)S(=O)(=O)c1ccccc1,-4.98
14,Cc1cc(OCc2cc(C(=O)N(Cc3nccn3C)C(C)C)no2)cc(C)c1Cl,-58.5
15,NS(=O)(=O)c1ccc(NC(=O)CSc2nnc(-c3ccc(O)cc3)o2)cc1,25.1
16,Cc1nn2c(NCCOCCO)c3c(nc2c1-c1ccccc1)CCCC3,-74.2
17,C#CCn1ccc(O)c(Cc2c(F)cccc2Cl)c1=O,8.2
18,O=C(c1cc(COc2ccc(F)c(F)c2)on1)N1CCOCC1,5.02
19,CCOc1ccc(N2C(=O)CC(NCCc3ccncc3)C2=O)cc1 (centres unmarked),-5.67
20,Cc1cc(C)cc(NC(=O)[C@@H](NC(=O)c2ccco2)C(C)C)c1,5.62
21,C/C(=N\NC(=O)COc1ccccc1[N+](=O)[O-])c1cccs1,10.3
22,CCN1CCN(c2nc(N)c([N+](=O)[O-])c(Nc3cccc(C)c3)n2)CC1,-45
23,COc1ccc(N2CCN(C3CCCN(Cc4ccccc4OCCO)C3)CC2)cc1 (centres unmarked),-24.1

row,SMILES,"hERG current change (%, negative = inhibition) at 10uM [%]"
1,O=C(COc1ccccc1Br)N1CCN(C(=O)c2cccs2)CC1,-32.2
2,Cc1ccc(/C=C(\NC(=O)c2ccccc2)C(=O)OCc2ccccc2)cc1,10.3
3,Cc1ccc(CC(=O)Nc2ccc([N+](=O)[O-])cc2C)cc1,0.803
4,Cc1ccc(-n2c(=O)[nH]c3c(C(N)=O)nc(C(C)C)nc32)cc1,15.1
5,COC(=O)c1[nH]c2ccc(C)cc2c1NC(=O)CN1CCN(C(=O)c2ccccc2)CC1.Cl,-52.1
6,CCCc1nnc(NC(=O)CCC(=O)N2CCN(CCOc3ccc(C)cc3)CC2)s1,-51.2
7,O=C(Nc1ccc(NC(=O)c2cccs2)c(Cl)c1)c1ccco1,-39.4
8,Cc1c(OCC(=O)NCCCN2CCOCC2)ccc2c1oc(=O)c1ccccc12,-46.6
9,C=CCN1C(=O)C(CC(=O)Nc2ccc(OCCC)cc2)N(CCCN2CCN(Cc3ccccc3)CC2)C1=S (centres unmarked),-38.7
10,Cl.Clc1ccc(SCCOCCN2CCc3ccccc3C2)cc1,-53.7
11,O=C(Nc1ccc(Br)c(Br)c1)C1CCCO1 (centres unmarked),3.39
12,O=C(NNc1ccccc1)C(=O)NNS(=O)(=O)c1ccc(CCCl)cc1,2.82
13,COc1cc2nc(SCC(N)=O)n(CCC3=CCCCC3)c(=O)c2cc1OC,-10.9
14,Cc1ccc(N(C(=O)c2snc(C(N)=O)c2N)C(C(=O)NCC2CCCO2)c2ccc(C)o2)c(C)c1 (centres unmarked),-40.9
15,Cc1ccc(S(=O)(=O)N2CCN(c3ccc([N+](=O)[O-])c(Sc4nncn4C)c3)CC2)cc1,-62.3
16,CCOc1ccc(S(=O)(=O)NCCC(=O)OC(C)C(=O)N2CCc3ccccc32)cc1 (centres unmarked),-22.6
17,CCCCn1c(=N)n(CC(O)COc2cccc(C)c2)c2ccccc21.Cl (centres unmarked),-72.6
18,O=C(NCC1CCCCC1)c1cccc(Br)c1,-3.31
19,O=C(O)CSc1c2c(nc3cc(C(=O)NCCN4CCOCC4)ccc13)CCC2,-6.18
20,COC(=O)C1=C(C(=O)OC)SC2(S1)C(C(=O)OC)=C(C(=O)OC)SC1=C2c2cc(C)cc(C)c2NC1(C)C,26.1
21,Cc1nc(CNC(=O)CC2C(=O)NCCN2Cc2ccc(F)cc2)cs1 (centres unmarked),11.9
22,Cc1cc2oc(=O)cc(CN3CCN(Cc4ccc5c(c4)OCO5)CC3)c2cc1C,-17.2
23,Cc1cc2c(cc1S(=O)(=O)CCC(=O)NC1CCC(C)CC1)OCC(=O)N2 (centres unmarked),-14.7

row,SMILES,"hERG current change (%, negative = inhibition) at 10uM [%]"
1,Cc1ccc(S(=O)(=O)N(CC(O)CN2C(=O)NC(C)(C)C2=O)c2ccccc2)cc1 (centres unmarked),-37.7
2,CCOc1ccc(NC(=O)CN(C)C(=O)C2CCN(c3ncnc4sc(C)c(C)c34)CC2)cc1OCC,-58.2
3,COc1ccc(CCN2C(=O)CC(N3CCN(C/C=C/c4ccccc4)CC3)C2=O)cc1OC (centres unmarked),-43.9
4,Cc1ccsc1-c1nc(CSCC(=O)N2CCN(c3ccccc3)CC2)c(C)o1,-21.1
5,O=C(N/N=C/c1ccccc1C(=O)O)c1ccncc1,18.3
6,Cc1cccc(NC(=O)C2CCN(c3ncnc4c3nc3n4CCCCC3)CC2)n1,-29.5
7,COc1ccc(Cn2c(CCC(=O)Nc3ccccc3OC)nc3cccnc32)cc1,-3.79
8,Cc1cc(Cl)ccc1OC(C)C(=O)Nc1ccc([N+](=O)[O-])cn1 (centres unmarked),-75.9
9,COC(=O)C1=C(C(=O)OC)C(c2ccccc2O)c2sc(=O)[nH]c2S1 (centres unmarked),-55.9
10,COc1ccc(-c2sc(Nc3ccccc3)n[n+]2C)c(C)c1C.[Cl-],-1.19
11,CCN(CC)CCNCc1cc(Cl)ccc1OCc1ccccc1F.Cl,-72.8
12,Br.CCCCCCCCCCn1c2c(c(=N)c3c1CCC3)CCC2,-78.9
13,COC(=O)c1cc(N=CC2=C(O)CC(C)(C)CC2=O)cc(C(=O)OC)c1,-16.3
14,COCCN(CCOC)C(=O)COC(=O)c1ccc(Cl)c(S(=O)(=O)N(C)c2ccccc2)c1,-48.4
15,Cc1ccc(OC(C)C(=O)N2CC(=O)Nc3ccccc32)cc1 (centres unmarked),-67.7
16,C=CCNC(=O)c1c(-c2c(F)cccc2Cl)noc1C,-1.62
17,CN(Cc1ccccc1)C(=O)CN(Cc1ccccc1)S(C)(=O)=O,-4.6
18,CC(C)N(Cc1ccccc1)C(=S)Nc1ccc(OC(F)F)cc1,-56.7
19,Nc1nc(Nc2ccccc2F)nc(N2CCOCC2)c1[N+](=O)[O-],4.6
20,Cc1nc2ccsc2c(=O)n1-c1cccc(Cl)c1,14.4
21,CCOc1ccc(OCCOCCN2CCc3ccccc3C2)cc1,-74.8
22,Nc1c(C(=O)c2ccc(Cl)cc2)sc2nc3c(cc12)CCC3,12
23,CCn1cc(C(=O)N[C@@H](CCSC)C(=O)NCCO)c(=O)c2cc3c(cc21)OCO3,20.6

# From publication PMC4336329 (PLoS ONE, 2015)
